An excerpt weighted towards active compounds, which were near 2.4% of everything screened.
D2 PAM-1: positive allosteric modulators of human D2 dopamine receptor; P14416; DiscoveRx D2 beta-arrestin cells, luminescence, 90 min; 100% = 57 uM dopamine signal; potentiation, % (test concentration not listed); actives 0.23% (n = 360,000); in the data active means potentiation above about 50%; inconclusive means mostly about 30% to 49%
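D2 cells co-treated with compound plus 50 nM dopamine (EC20) for 90 min at 37 deg C to detect potentiation. Beta-arrestin recruitment was read as enzyme-fragment luminescence after 1 h at ambient temperature. Full response was set by 57 uM dopamine.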
D2 ag-1: activates the human D2 dopamine receptor; P14416; HEK293 T-REx D2 cells, calcium flux agonist mode; activation, % at 2 µM; actives 0.53% (n = 340,000);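 active means activation over 3 SD above normal in the single-dose calcium agonist read, cut at about 30% in these data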; further: 0% is about no effect
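Agonism scored from kinetic calcium signal (1 read/sec, 180 s) following compound pin transfer, after a 10 s baseline. Cells: HEK293 Trex line expressing inducible D2 receptor coupled to calcium, dye-loaded after overnight culture at 30 C.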
D2 PAM-2: D2 dopamine receptor (human) potentiation; P14416; HEK293 T-REx D2, calcium flux, EC20 dopamine potentiation; potentiation, % at 10 µM; actives 0.34% (n = 340,000); AID 485347;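 active means potentiation over 3 SD above the plate norm, cut at about 30% in these data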; further: 0% is about no effect
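Using a no-wash calcium dye in inducible, force-coupled HEK293 Trex cells expressing D2, we tracked fluorescence each second for 180 s after compound, then for 180 s after EC20 dopamine to detect augmented signalling.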
D2 ag-2: activates the human D2 dopamine receptor; actives 0.084% (n = 360,000); P14416; AID 624465; activation, % (no concentration beside the values); DiscoveRx PathHunter D2 beta-arrestin, luminescence, 90 min; 100% = 57 uM dopamine signal; in the data active means activation above about 40%; inconclusive means between about 15% and that limit
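DiscoveRx PathHunter D2 beta-arrestin cells (2,100/well) attached overnight, then compound-stimulated 90 min at 37 C in HBSS/10 mM HEPES/0.1% Tween-20 buffer; beta-galactosidase complementation read by luminescence after 1 h at ambient temperature. Dopamine 57 uM final (EC100) as control.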
D2 antagonist: antagonists of human D2 dopamine receptor. P14416. HEK293 TREx D2 cells, calcium flux, dopamine EC80. inhibition, % at 10 µM. actives 2% (n = 340,000). AID 485344; in the data active means inhibition above about 30%; inactive means below that, where a call was filed; further: 0% is about no effect
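Tetracycline-induced HEK293 TREx cells expressing D2 receptor forced-coupled to calcium signalling, loaded with no-wash calcium dye. Compounds added and calcium flux read 180 s, then dopamine added at EC80 and read a further 180 s.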
B2AR arrestin: recruits beta-arrestin to the human beta2-adrenergic receptor. P07550. beta-arrestin recruitment to beta2AR, cell-based reporter. Potency, µM (doses to about 46.1 µM), for the others: at the highest dose activation, usual class: activators. actives 0.02% (n = 330,000). AID 492947; active means well fitted activation curve with a large enough effect; inconclusive means small, poorly fitted or top-dose-only effect;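 further: potency means the concentration at half of the fitted maximal effect; 0% = DMSO controls and full agonism = EC100 isoproterenol or metaproterenol; nearly all actives have a fitted effect of over 65% in size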
Target sequence (P07550 whole entry, looked up): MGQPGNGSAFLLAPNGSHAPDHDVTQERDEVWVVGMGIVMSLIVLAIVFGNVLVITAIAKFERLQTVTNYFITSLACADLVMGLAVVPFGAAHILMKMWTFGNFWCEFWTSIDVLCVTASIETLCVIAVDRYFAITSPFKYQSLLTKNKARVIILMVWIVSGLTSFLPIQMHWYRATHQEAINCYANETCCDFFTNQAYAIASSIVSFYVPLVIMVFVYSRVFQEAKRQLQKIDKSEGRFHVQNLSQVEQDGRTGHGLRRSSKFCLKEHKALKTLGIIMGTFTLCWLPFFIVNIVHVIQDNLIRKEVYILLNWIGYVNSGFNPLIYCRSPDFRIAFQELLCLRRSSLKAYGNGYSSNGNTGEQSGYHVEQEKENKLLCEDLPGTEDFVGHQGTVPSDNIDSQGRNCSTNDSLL
The depositor's hits bear a star.

For Cc1ccsc1C(=O)Nc1ccc(O)c(-c2nc3ccccc3s2)c1 the results were D2 PAM-1 -8.9, D2 ag-1 0.9, D2 PAM-2 -13.5, D2 ag-2 -5.4, D2 antagonist -1.7 and B2AR arrestin -0.6%.
Screening COc1ccc2oc(=O)c(-c3csc(Nc4cccc(O)c4)n3)cc2c1 returned D2 PAM-1 -13.8, D2 ag-1 -0.7, D2 PAM-2 1.9, D2 ag-2 0.7, D2 antagonist 4.1 and B2AR arrestin 0.0%.
CN1CCC(=C2c3ccccc3C=Cc3ccccc32)CC1 was read as D2 PAM-1 11.3, D2 ag-1 3.0, D2 PAM-2 -28.5, D2 ag-2 -5.2, D2 antagonist 77.1* and B2AR arrestin inconclusive.
Screening CN(C)CCCNc1nc(N)c([N+](=O)[O-])c(NC2CCCCC2)n1 returned D2 PAM-1 -9.5, D2 ag-1 0.3, D2 PAM-2 9.0, D2 ag-2 0.6, D2 antagonist 2.7 and B2AR arrestin -0.5%.
Screening COc1cc(NC(=O)c2oc3ccccc3c2C)ccc1NC(=O)c1ccco1 returned D2 PAM-1 3.8, D2 ag-1 1.2, D2 PAM-2 2.9, D2 ag-2 2.3, D2 antagonist 4.9 and B2AR arrestin 0.5%.
Cc1ccc(N(Cc2cc3ccc(C)cc3[nH]c2=O)S(=O)(=O)c2ccccc2)c(C)c1 was read as D2 PAM-1 0.4, D2 ag-1 0.6, D2 PAM-2 -2.8, D2 ag-2 3.2, D2 antagonist 8.8 and B2AR arrestin 0.4%.
For CCC(c1nnnn1Cc1ccccc1)N(Cc1ccco1)Cc1cc2cc(OC)ccc2[nH]c1=O (stereo not drawn) the results were D2 PAM-1 -9.3, D2 ag-1 -0.9, D2 PAM-2 7.4, D2 ag-2 0.1, D2 antagonist 6.7 and B2AR arrestin -1.1%.
Screening COc1ccc(CCNC(=O)CSc2cn(Cc3ccccc3)c3ccccc23)cc1OC returned D2 PAM-1 -3.3, D2 ag-1 -0.8, D2 PAM-2 -0.1, D2 ag-2 -4.9, D2 antagonist -9.6 and B2AR arrestin -0.5%.
`Cc1c(NC(=O)C(F)(F)F)ccc2nc3c(=O)n(C)c(=O)n(C)c3nc12` gave D2 ag-1 1.5 and D2 PAM-2 0.6.
`CSCCC(=O)N(C)CC1CCN(CCc2cccc(C(F)(F)F)c2)CC1` gave D2 PAM-1 -71.1, D2 ag-1 0.6, D2 PAM-2 -8.4, D2 ag-2 5.3, D2 antagonist 9.4 and B2AR arrestin -0.4%.
Screening Cc1cc(=O)oc2c3c(cc(OCC(=O)NC(Cc4ccc(Cl)cc4)C(=O)O)c12)OC(C)(C)CC3 (stereo not drawn) returned D2 PAM-1 -6.1, D2 ag-1 -0.7, D2 PAM-2 -2.3, D2 ag-2 3.5, D2 antagonist 35.9* and B2AR arrestin -0.4%.
COCc1nnc(NC(C)=O)s1 was read as D2 PAM-1 -3.8, D2 ag-1 0.5, D2 PAM-2 -8.7, D2 ag-2 -2.1, D2 antagonist 32.4* and B2AR arrestin 2.6%.
Screening CCCc1nnc2n1N=C(c1ccc(OC)c(OC)c1)CS2 returned D2 PAM-1 1.7, D2 ag-1 1.1, D2 PAM-2 89.1*, D2 ag-2 0.1, D2 antagonist 13.2 and B2AR arrestin -0.2%.
Cc1ccc(S(=O)(=O)N2CCOCC2)cc1NC(=O)CN1C(=O)CN(C)C1=O was read as D2 PAM-1 -3.3, D2 ag-1 1.3, D2 PAM-2 0.9, D2 ag-2 1.3, D2 antagonist -12.3 and B2AR arrestin -0.1%.
For CC1Cc2ccccc2N1C(=O)CN1CCN(Cc2ccccc2)CC1 (stereo not drawn) the results were D2 PAM-1 -13.8, D2 ag-1 1.0, D2 PAM-2 -23.7, D2 ag-2 -0.1, D2 antagonist 41.0* and B2AR arrestin -0.8%.
CCOC(=O)c1c(-c2cccc([N+](=O)[O-])c2)csc1NC(=O)C1CC1 was read as D2 PAM-1 54.6*, D2 ag-1 0.0, D2 PAM-2 8.2, D2 ag-2 11.0, D2 antagonist -27.7 and B2AR arrestin -0.6%.

High-throughput results deposited in PubChem BioAssay by National Center for Advancing Translational Sciences (NCATS).
